# Laboratory results as given in PubChem BioAssay (EPA / NIEHS).
# Several values for one entry are separate records, joined by “and”; a condition that tells them apart may be missing. Equal values may be shown once. More than one record can exist for a structure, and the calls need not agree. Activity calls are given as the source filed them. How the source made its calls: active means hit-call score of the fitted dose curve at least 0.9, where 1 is the maximum; inactive means score below 0.9.
# Assays:
# [1] = read-out: Interleukin 2 (IL2), IL2 (gene 3558); test: BSK_BT_xIL2: BioMAP Diversity Plus: BT Assay for Interleukin 2 (IL2) Biomarker Activity (AID 2284245); conditions: primary human B cells with PBMC
# Method in brief: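 B cell + PBMC co-culture (human primary), compound added, 24 h incubation; secreted IL-2 measured multiplexed on Luminex xMAP; gain-of-signal fit vs DMSO.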
# [2] = read-out: Basic fibroblast growth factor (bFGF), FGF2 (gene 2247); test: BSK_MyoF_bFGF: BioMAP Diversity Plus: MyoF Assay for Basic fibroblast growth factor (bFGF) Biomarker Activity (AID 2284246); conditions: primary human lung fibroblasts
# Method in brief: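 ELISA-measured bFGF level serves as the read-out, taken 24 h after chemical dosing of human lung fibroblasts. Values represent signal gain over the DMSO negative control.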
# [3] = read-out: Collagen IV, COL4A1 (gene 1282); test: BSK_MyoF_CollagenIV: BioMAP Diversity Plus: MyoF Assay for Collagen IV Biomarker Activity (AID 2284247); conditions: primary human lung fibroblasts
# Method in brief: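 Steps: dose human lung fibroblasts; culture 24 h; quantify Collagen IV by ELISA; fit increase versus DMSO control. Parallel SRB total-protein staining (0.1% SRB after 10% TCA fixation, 560 nm) tracks overt cytotoxicity.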
# [4] = read-out: Plasminogen activator inhibitor-1 (PAI1), SERPINE1 (gene 5054); test: BSK_MyoF_PAI1: BioMAP Diversity Plus: MyoF Assay for Plasminogen activator inhibitor-1 (PAI1) Biomarker Activity (AID 2284256); conditions: primary human lung fibroblasts;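 on outcome: PAI-1 protein level measured by ELISA in fibroblast cultures; PAI-1 read 24 h after compound addition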
# Method in brief: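 MyoF lung fibroblasts, human primary; compound 24 h; PAI-1 ELISA; positive-direction fit vs DMSO baseline; parallel SRB total-protein staining for cytotoxicity.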
# [5] = read-out: Interleukin-8 (IL8), CXCL8 (gene 3576); test: BSK_MyoF_IL8: BioMAP Diversity Plus: MyoF Assay for Interleukin-8 (IL8) Biomarker Activity (AID 2284261); conditions: primary human lung fibroblasts
# Method in brief: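 Lung fibroblasts (human primary) → chemical exposure → 24 h → IL-8 measured by ELISA. Signal increase scored versus DMSO control.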
# Decorin, DCN (gene 1634) = test: BSK_MyoF_Decorin: BioMAP Diversity Plus: MyoF Assay for Decorin Biomarker Activity (AID 2284265); conditions: primary human lung fibroblasts
# Method in brief: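 ELISA readout of decorin, 24 h post-dosing; primary human lung fibroblast (MyoF) culture; gain-of-signal fit vs DMSO baseline.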
# [6] = read-out: Monokine induced gamma interferon (MIG), CXCL9 (gene 4283); test: BSK_KF3CT_MIG: BioMAP Diversity Plus: KF3CT Assay for Monokine induced gamma interferon (MIG) Biomarker Activity (AID 2284248); conditions: primary human keratinocytes with fibroblasts
# Method in brief: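 ELISA read-out of MIG after 24 h chemical exposure of human skin primary co-culture (keratinocytes, foreskin fibroblasts). Gain of signal relative to DMSO negative control was analysed.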
# [7] = read-out: Collagen I, COL1A1 (gene 1277); test: BSK_hDFCGF_CollagenI: BioMAP Diversity Plus: hDFCGF Assay for Collagen I Biomarker Activity (AID 2284250); conditions: primary human foreskin fibroblasts
# Method in brief: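 Human skin primary fibroblasts dosed with test chemical, harvested at 24 h, Collagen I quantified by ELISA; parallel SRB staining (0.1% SRB after 10% TCA fixation, 560 nm) tracked cytotoxicity.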
# [8] = read-out: Interferon-inducible T-cell alpha chemoattractant (ITAC), CXCL11 (gene 6373); test: BSK_hDFCGF_ITAC: BioMAP Diversity Plus: hDFCGF Assay for Interferon-inducible T-cell alpha chemoattractant (ITAC) Biomarker Activity (AID 2284251); conditions: primary human foreskin fibroblasts
# Method in brief: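 Primary human foreskin fibroblasts (hDFCGF system) treated for 24 h; I-TAC quantified by ELISA. Gain-direction fitting versus DMSO; parallel SRB staining of total protein flagged overt cytotoxicity.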
# [9] = read-out: Interleukin-8 (IL8), CXCL8 (gene 3576); test: BSK_KF3CT_IL8: BioMAP Diversity Plus: KF3CT Assay for Interleukin-8 (IL8) Biomarker Activity (AID 2284254); conditions: primary human keratinocytes with fibroblasts
# Method in brief: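 IL-8 read-out: ELISA, 24 h post-dose, human skin primary co-culture (keratinocytes + foreskin fibroblasts). DMSO = baseline; positive-direction fit.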
structure (smiles),measurement,setting,value
c1ccc2c(c1)[nH]c1ccccc12,outcome,[1],inactive
same,outcome,[2],inactive
same,outcome,[3],inactive
same,outcome,[4],inactive
same,outcome,[5],inactive
same,outcome,"Decorin, DCN (gene 1634)",inactive
Oc1c(Cl)cc(Cl)c(Cl)c1Cl,outcome,[1],inactive
same,AC50,[2],20 µM (active)
same,outcome,[3],inactive
same,AC50,[4],28.3 µM (active)
same,outcome,[5],inactive
same,AC50,"Decorin, DCN (gene 1634)",37.4 µM (active)
CCN1CN(CC)CN(CC)C1,outcome,[1],inactive
same,outcome,[2],inactive
same,outcome,[3],inactive
same,outcome,[4],inactive
same,outcome,[5],inactive
same,outcome,"Decorin, DCN (gene 1634)",inactive
CC/C=C\CCOC(=O)c1ccccc1O,outcome,[1],inactive
same,AC50,[2],31.3 µM (active)
same,AC50,[3],33.2 µM (active)
same,AC50,[4],31.3 µM (active)
same,outcome,[5],inactive
same,AC50,"Decorin, DCN (gene 1634)",20 µM (active)
Nc1nc(N)nc(-c2ccccc2)n1,outcome,[6],inactive
same,outcome,[7],inactive
same,outcome,[8],inactive
same,outcome,[9],inactive
CCCCCC1=CCCC1=O,outcome,[1],inactive
same,outcome,[2],inactive
same,outcome,[3],inactive
same,outcome,[4],inactive
same,outcome,[5],inactive
same,outcome,"Decorin, DCN (gene 1634)",inactive
C=CC(=O)NC(C)(C)C,outcome,[1],inactive
same,outcome,[2],inactive
same,outcome,[3],inactive
same,outcome,[4],inactive
same,outcome,[5],inactive
same,outcome,"Decorin, DCN (gene 1634)",inactive
c1ccc(Nc2cccc3ccccc23)cc1,AC50,[6],38.9 µM (active) and 33.8 µM (active)
same,AC50,[7],14.3 µM (active)
same,outcome,[7],inactive
same,AC50,[8],30.1 µM (active) and 30.3 µM (active)
same,AC50,[9],31.6 µM (active) and 29.4 µM (active)
Cc1c(O)cccc1O,outcome,[1],inactive
same,outcome,[2],inactive
same,outcome,[3],inactive
same,outcome,[4],inactive
same,outcome,[5],inactive
same,outcome,"Decorin, DCN (gene 1634)",inactive
CCOC(=O)C1=NN(c2ccc(Cl)cc2Cl)C(C)(C(=O)OCC)C1 (stereo not drawn),outcome,[1],inactive
same,outcome,[2],inactive
same,outcome,[3],inactive
same,outcome,[4],inactive
same,outcome,[5],inactive
same,outcome,"Decorin, DCN (gene 1634)",inactive
C=CC(=O)OCCCCCCCC(C)C,outcome,[1],inactive
same,outcome,[2],inactive
same,outcome,[3],inactive
same,outcome,[4],inactive
same,outcome,[5],inactive
same,outcome,"Decorin, DCN (gene 1634)",inactive
COC(OC)(C(=O)c1ccccc1)c1ccccc1,outcome,[1],inactive
same,outcome,[2],inactive
same,outcome,[3],inactive
same,outcome,[4],inactive
same,outcome,[5],inactive
same,outcome,"Decorin, DCN (gene 1634)",inactive
CCCCCCCCCCCC(C)=O,outcome,[1],inactive
same,outcome,[2],inactive
same,outcome,[3],inactive
same,outcome,[4],inactive
same,outcome,[5],inactive
same,outcome,"Decorin, DCN (gene 1634)",inactive
CCCCCCCCC(CO)CCCCCC (stereo not drawn),outcome,[1],inactive
same,outcome,[2],inactive
same,outcome,[3],inactive
same,outcome,[4],inactive
same,outcome,[5],inactive
same,outcome,"Decorin, DCN (gene 1634)",inactive
CC(CCC(=O)O)(c1ccc(O)cc1)c1ccc(O)cc1,outcome,[6],inactive
same,outcome,[7],inactive
same,outcome,[8],inactive
same,outcome,[9],inactive
CCC1(C)C(=O)N(Cl)C(=O)N1Cl (stereo not drawn),outcome,[1],inactive
same,outcome,[2],inactive
same,outcome,[3],inactive
same,outcome,[4],inactive
same,outcome,[5],inactive
same,outcome,"Decorin, DCN (gene 1634)",inactive
CCCCCCCCCCCC(=O)N(C)CC(=O)O,outcome,[6],inactive
same,outcome,[7],inactive
same,outcome,[8],inactive
same,outcome,[9],inactive
C=CC(=O)NCOCCCC,outcome,[1],inactive
same,outcome,[2],inactive
same,outcome,[3],inactive
same,outcome,[4],inactive
same,outcome,[5],inactive
same,outcome,"Decorin, DCN (gene 1634)",inactive
Oc1ccccc1Cc1ccccc1O,outcome,[6],inactive
same,outcome,[7],inactive
same,outcome,[8],inactive
same,outcome,[9],inactive
CC(C)c1cccc(C(C)C)c1N,outcome,[1],inactive
same,outcome,[2],inactive
same,outcome,[3],inactive
same,outcome,[4],inactive
same,outcome,[5],inactive
same,outcome,"Decorin, DCN (gene 1634)",inactive
CCCCC1C(=O)N(c2ccccc2)N(c2ccccc2)C1=O,outcome,[2],inactive
same,outcome,[3],inactive
same,outcome,[4],inactive
same,outcome,[5],inactive
same,outcome,"Decorin, DCN (gene 1634)",inactive
CC(C)C(=O)OCCc1ccccc1,outcome,[6],inactive
same,outcome,[7],inactive
same,outcome,[8],inactive
same,outcome,[9],inactive
CC(C)[N+](C)(CCOC(=O)C1c2ccccc2Oc2ccccc21)C(C)C,outcome,[1],inactive
same,outcome,[2],inactive
same,outcome,[3],inactive
same,AC50,[4],0.0398 µM (active)
same,outcome,[5],inactive
same,outcome,"Decorin, DCN (gene 1634)",inactive
CCOC(=O)C1=NOC(c2ccccc2)(c2ccccc2)C1,outcome,[1],inactive
same,outcome,[2],inactive
same,outcome,[3],inactive
same,outcome,[4],inactive
same,outcome,[5],inactive
same,outcome,"Decorin, DCN (gene 1634)",inactive
C=CC(=O)OCC(C)OCC(C)OCC(C)OC(=O)C=C (stereo not drawn),AC50,[1],9.17 µM (active)
same,AC50,[2],31.1 µM (active)
same,AC50,[3],23.5 µM (active)
same,AC50,[4],30.9 µM (active)
same,outcome,[5],inactive
same,AC50,"Decorin, DCN (gene 1634)",20 µM (active)
CC/C=C\C/C=C\C/C=C\CCCCCCCC(=O)OC,AC50,[1],27.5 µM (active)
same,AC50,[2],9.83 µM (active)
same,AC50,[3],20 µM (active)
same,AC50,[4],13.7 µM (active)
same,AC50,[5],20 µM (active)
same,outcome,"Decorin, DCN (gene 1634)",inactive
CC=C(C)C(C)=O,outcome,[1],inactive
same,outcome,[2],inactive
same,outcome,[3],inactive
same,outcome,[4],inactive
same,outcome,[5],inactive
same,outcome,"Decorin, DCN (gene 1634)",inactive
c1ccc2sc(SSN3CCOCC3)nc2c1,AC50,[1],28.1 µM (active)
same,AC50,[2],28.8 µM (active)
same,AC50,[3],14.9 µM (active)
same,AC50,[4],29.8 µM (active)
same,outcome,[5],inactive
same,outcome,"Decorin, DCN (gene 1634)",inactive
CC(Cl)COP(=O)(OCC(C)Cl)OCC(C)Cl (stereo not drawn),outcome,[1],inactive
same,outcome,[2],inactive
same,outcome,[3],inactive
same,outcome,[4],inactive
same,outcome,[5],inactive
same,outcome,"Decorin, DCN (gene 1634)",inactive
CCCCCCC=O,outcome,[1],inactive
same,outcome,[2],inactive
same,outcome,[3],inactive
same,outcome,[4],inactive
same,outcome,[5],inactive
same,outcome,"Decorin, DCN (gene 1634)",inactive
Fc1ccc(Br)cc1,outcome,[1],inactive
same,outcome,[2],inactive
same,outcome,[3],inactive
same,outcome,[4],inactive
same,outcome,[5],inactive
same,outcome,"Decorin, DCN (gene 1634)",inactive
CCCC(C)C(=O)OCC (stereo not drawn),outcome,[6],inactive
same,outcome,[7],inactive
same,outcome,[8],inactive
same,outcome,[9],inactive
